These results are taken from PubChem BioAssay (NCI).

About 83,000 compounds went through this panel and 20% of them were active in at least one assay; those are over-represented in the sample as a whole.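 Results are percent growth after 48 hours of single-concentration exposure. 100 means growth as in untreated cells, lower positive values show inhibition; negative values down to -100 show cell death.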 The source made the active and inactive calls. How the source made its calls: active means growth percent below 10; inactive means the rest.

One assay deals with BT-549 breast. The experiment in a line: NCI-60 one-dose screen, 48 h (100 = growth as untreated, 0 = no growth, -100 = all killed). Particulars: 10 µM unless noted.
Consider `NC(=O)c1cccc(-c2cc(C(N)=O)ccc2Cl)c1`, for which the growth is 57.9% (inactive).

As for `N#C/C(=C\c1ccc(Br)cc1)n1nnc2cccc(F)c21`, the growth is 17.6% (inactive).

On to `CN1CCN(C(=O)OCc2nc3c(N4CCOCC4)nc(-c4ccccc4)nc3n2C)CC1`, for which the growth was -71.1% (active).

A further assay deals with MDA-MB-435 melanoma. Described as above. Particulars: 10 µM unless noted.
Consider `C=C(C)[C@@H]1CC[C@]2(C=O)CC[C@]3(C)[C@H](CC[C@@H]4[C@@]5(C)CCCNC(C)(C)[C@@H]5CC[C@]43C)[C@@H]12`, for which the growth is 66.6% (inactive).

As to `COc1cc(OC)cc(C2C3=C(COC3=O)Nc3cc(OC)ccc32)c1` (configuration not stated), the growth is -30% (active).

`CN1CCN(C(=O)[C@]2(C)CC[C@]3(C)CC[C@]4(C)C(=CC(=O)[C@@H]5[C@@]6(C)CCC(=O)NC(C)(C)[C@@H]6CC[C@]54C)[C@@H]3C2)CC1`: the growth is 100% (inactive).

In the case of `COc1cc(C2CC(c3cccc(Nc4ccncc4)c3)=NN2c2cc(Cl)cc(Cl)c2)cc(OC)c1OC` (configuration not stated), the growth was -85% (active).

As to `COc1ccc(-c2ncc(-c3ccccc3)[nH]2)cc1OC`, the growth was 104% (inactive).

For the compound `CC(C)(C)OC(=O)N1C/C(=C\c2ccoc2)C(=O)/C(=C/c2ccoc2)C1`, the growth is 98.2% (inactive).

As for `Cc1ccc2nc3c(cc2c1)CSc1nnc(-c2ccc[nH]c2=S)n1N3`, the growth was 88.2% (inactive).

With `COc1ccc(Nn2c(SCC(=O)Nc3nc(-c4ccc(Cl)cc4)cs3)nc(C)c2C)cc1`, the growth was 50.4% (inactive).

As for `C=C(C)[C@@H]1CC[C@]2(C(=O)NCCCN(CCC#N)CCC#N)CC[C@]3(C)[C@H](CC[C@@H]4[C@@]5(C)CCC(=O)C(C)(C)[C@@H]5CC[C@]43C)[C@@H]12`, the growth is 105% (inactive).
